# Results filed as inconclusive are left out. The source made the active and inactive calls. Calls come from the whole dose curve; as a rule, active = well fitted activation curve with a large enough effect; inconclusive = small, poorly fitted or top-dose-only effect; inactive = no such curve, though single readings can be large or run the other way.
# Experiment: qHTS assay for re-activators of p53 using a Luc reporter: Hit Validation; note: nearly all actives have a fitted effect of over 75% in size; for activation: 0% is about no effect
# Conditions: p53-responsive luciferase reporter cells, luminescence, H1299 line expressing heat-sensitive Ala138Val p53; series mostly up to 46.1 µM
# Procedure, shortened: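 Hit confirmation with a 1:5 dilution series, at 37 deg C for 24 hrs, in H1299 cells co-expressing temperature-sensitive p53-A138V and p53-responsive luciferase. Nocodazole served as control; luminescence read after 10 min with detection reagent.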
# Potency is the fitted concentration of half-maximal effect.
SMILES,Potency,activation
O=C(CNS(=O)(=O)c1cccc(Cl)c1)Nc1ccc(-c2nc3ccccc3s2)cc1,16.4 µM (active),
Cc1cc(Br)c(S(=O)(=O)NCCN2CCOCC2)cc1C,inactive,
O=C(/C=C/c1cccs1)Nc1ccc(Br)cn1,1.84 µM (active),
CCCSc1ccc2nc(-c3ccccc3)cn2c1,0.206 µM (active),
COc1ccc(C(=O)NC2CCc3ccccc32)cc1OC1CCN(C(C)C)CC1 (configuration not stated),inactive,
O=C(N/N=C/c1cn(-c2ccccc2)nc1-c1cc2ccccc2o1)c1ccccc1Br,7.31 µM (active),
COc1ccc(C2/C(=C(/O)c3ccc(C)cc3)C(=O)C(=O)N2CCCN2CCOCC2)cc1 (configuration not stated),inactive,
Cc1ccc(/C=C(\C#N)C(=O)NCC2CCCO2)o1 (configuration not stated),inactive,
O=C(c1ccco1)n1c(=S)nc2ccccn21,7.31 µM (active),
COc1ccc2[nH]c(=O)c3c(c2c1)OC(C)(C)C=C3,inactive,
Cc1csc(NC(=O)/C=C/c2ccco2)n1,10.3 µM (active),
Cc1ccc(C(=O)c2cc([N+](=O)[O-])ccc2N2CCCCC2)cc1C,inactive,
N#C/C(=C\c1ccccc1[N+](=O)[O-])c1nc(C2CC2)cs1,23.1 µM (active),
Nc1nonc1-n1nnc(C(=O)N/N=C/c2cc(Br)ccc2O)c1CSC1=NCCS1,,-26.8% [at 9.22 µM] (inactive)
O=C(Nc1ccc2c(c1)OCO2)c1cc(Cl)ccn1,4.61 µM (active),
CCOc1ccc(NS(=O)(=O)c2ccc(C(=O)NC3CCN(Cc4ccccc4)CC3)cc2)cc1,inactive,
Cc1ccc2cc3cc(C(=O)N4CCCCCC4)oc3nc2c1,10.3 µM (active),

# Reference: PubChem BioAssay AID624305 (National Center for Advancing Translational Sciences (NCATS), 2012)
